# A selection: hits, their analogues and other compounds. The true share with any hit is near 4.1%.
# UHRF1 binding: UHRF1 methylated DNA binding inhibitors, primary screen, counter-screen for MBD2 inhibitor project, biochemical, TR-FRET, human UHRF1, single concentration. E3 ubiquitin-protein ligase UHRF1 (Homo sapiens), Q96T88. UHRF1 binding to methylated oligo. 0.75% of 370,000 active. inhibition, % at 4.4 µM; in the data active = inhibition above about 21%;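 also: UHRF1 SRA domain binding a hemimethylated CpG hairpin DNA probe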
# Target sequence (Q96T88 whole entry, looked up, the tested form may be a part): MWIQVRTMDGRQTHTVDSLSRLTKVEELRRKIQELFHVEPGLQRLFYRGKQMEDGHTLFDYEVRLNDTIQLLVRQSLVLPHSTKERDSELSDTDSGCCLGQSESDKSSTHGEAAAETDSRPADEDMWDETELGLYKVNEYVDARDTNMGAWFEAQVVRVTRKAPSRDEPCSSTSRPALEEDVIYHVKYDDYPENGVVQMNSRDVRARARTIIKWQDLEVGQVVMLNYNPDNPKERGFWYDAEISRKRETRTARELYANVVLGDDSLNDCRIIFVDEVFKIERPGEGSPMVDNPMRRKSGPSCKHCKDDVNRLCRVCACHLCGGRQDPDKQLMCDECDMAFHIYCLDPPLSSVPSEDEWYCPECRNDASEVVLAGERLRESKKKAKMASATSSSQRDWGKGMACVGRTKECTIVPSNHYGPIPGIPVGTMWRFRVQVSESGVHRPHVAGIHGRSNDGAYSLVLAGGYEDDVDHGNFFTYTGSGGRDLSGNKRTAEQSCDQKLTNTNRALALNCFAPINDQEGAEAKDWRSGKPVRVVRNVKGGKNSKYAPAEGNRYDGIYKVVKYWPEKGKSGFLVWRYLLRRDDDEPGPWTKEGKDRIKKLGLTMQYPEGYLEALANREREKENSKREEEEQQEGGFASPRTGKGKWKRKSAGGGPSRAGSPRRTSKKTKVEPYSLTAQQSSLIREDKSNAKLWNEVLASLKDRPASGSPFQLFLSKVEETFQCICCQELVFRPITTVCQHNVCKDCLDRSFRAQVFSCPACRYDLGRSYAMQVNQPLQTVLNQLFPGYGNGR
# rCAG binder: binders of r(CAG) RNA repeats, primary screen, biochemical, fluorescence. 1.3% of 370,000 active. inhibition, % at 3 µM. r(CAG) RNA repeat, TO-PRO-1 dye displacement fluorescence;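 active = inhibition above the plate cutoff, the mean of all test compounds on that plate plus 3 SD, cut at about 35% in these data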;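 also: higher means more dye released from RNA so lower well fluorescence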
# PRMT1 inh: PRMT1 methyltransferase inhibitors, primary screen, biochemical, fluorescence polarization. recombinant PRMT1, activity-based probe fluorescence polarization. inhibition, % at 2.79 µM. 1.3% of 370,000 active. AID 652257, 2013;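 active = inhibition above about 21% made by adding two undisclosed values, limit read from the data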
# LEDGF integ inh: blockers of LEDGF/p75-dependent integrase strand transfer – biochemical, TR-FRET, high throughput, primary screen. inhibition, % at 3.7 µM. HIV-1 integrase (with human LEDGF/p75). 0.64% of 370,000 active. TR-FRET IN-LEDGF/p75 DNA integration, Eu/Cy5;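 active = inhibition above the screen-wide mean plus 3 SD, cut at about 13% in these data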;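 also: signal is the Cy5 over europium emission ratio at 671 and 618 nm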
# ABHD5 PLIN5 PPI: ABHD5-PLIN5 interaction inhibitors, primary screen, cell lysate, split luciferase complementation, luminescence | inhibition, % at 4 µM | Perilipin-5 (Homo sapiens) + 1-acylglycerol-3-phosphate O-acyltransferase ABHD5 (Homo … | 0.78% of 360,000 active | Split G. princeps luciferase complementation, 4 h | AID 602281, 2012;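 active = inhibition above the mean inhibition across every tested compound plus 3 SD, cut at about 22% in these data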
# MBD2 DNA inh: inhibitors of MBD2 binding to methylated DNA, primary screen, biochemical, TR-FRET, DNA-binding domain, human; Methyl-CpG-binding domain protein 2 (Homo sapiens), Q9UBB5; inhibition, % at 4.4 µM; AID 686964, 2013; MBD2 binding to methylated oligonucleotide; 0.31% of 370,000 active; in the data active = inhibition above about 13%
# PRMT1 inh conf: PRMT1 methyltransferase inhibitors, confirmation, biochemical, fluorescence polarization, triplicate | shares compounds with PRMT1 inh | recombinant His-PRMT1, activity-based probe fluorescence polarization | 42% of 3,300 active | AID 687036, 2013 | inhibition, % at 2.79 µM;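 active = mean inhibition across replicates above the hit cutoff derived for the earlier primary screen, cut at about 22% in these data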
# Hits are given with their value; n = inactive; x = not tested or not shown.
SMILES,UHRF1 binding,rCAG binder,PRMT1 inh,LEDGF integ inh,ABHD5 PLIN5 PPI,MBD2 DNA inh,PRMT1 inh conf
Cc1n[nH]c(C)c1N1C(=O)c2cccc3c(N4CCCCCC4)ccc(c23)C1=O,n,n,99.7,n,n,n,88.3
NC(=O)c1ccccc1NC(=O)CSC1=NCCS1,n,n,27,n,n,n,53
FC(F)(F)c1ccccc1Cc1c(-c2cccc(Cl)c2)nc2ccc(Br)cn12,n,n,n,n,n,n,x
NC(=O)C1(N2CCCCC2)CCN(C2CC(=O)N(CCc3ccccc3)C2=O)CC1 (centres undefined),n,n,44,n,n,n,n
O=C(Oc1ccc2ccccc2c1)c1ccco1,n,n,n,n,n,n,x
O=C(Nc1cccc(F)c1)OCCN1CCCC12CCC(c1ccccc1)CC2 (centres undefined),n,x,n,n,x,n,x
Cc1ccc2c(c1)C(CS(=O)(=O)NCC(C)C)NC2 (centres undefined),n,n,n,n,x,n,x
Cc1ccc(NC(=O)/C=C\C(=O)O)c([N+](=O)[O-])c1,n,n,65,n,n,n,n
COc1cccc(CNC(=O)C[C@H]2CC[C@H]3[C@@H](COc4ccc(NC(=O)c5cccs5)cc4C(=O)N3C)O2)c1,n,n,n,n,x,n,x
O=C(COC(=O)CCC(=O)c1ccc(F)cc1)NCc1ccc(Cl)cc1,n,n,n,n,n,n,x
Cc1cc(C(=O)COC(=O)c2ccc(F)cc2)c(C)n1C,n,n,n,n,n,n,x
CCSc1nc2c(c(=O)[nH]1)C(c1ccc(C)cc1)C1=C(CCCC1=O)N2 (centres undefined),n,n,n,n,n,n,x
CCO[C@H]1OC(C(N)=O)=C[C@@H](c2ccc(Br)cc2)[C@@H]1CCCO,n,n,n,n,n,n,x
COC[C@H]1CCCN1c1cccc2c1S(=O)(=O)N(C1CC1)CC[C@@H](C)O2,n,n,n,n,x,n,x
COC(=O)[C@]12C[C@H](CC(=O)NCc3cccs3)C(=O)N(CCC3=CCCCC3)C1=C[C@H](C(C)C)O[C@@H]2C1CC1,n,n,n,n,x,n,x
COC(=O)C1CN(Cc2ccccc2)CCS(=O)(=O)N1Cc1cn(Cc2ccccc2)nn1 (centres undefined),n,n,n,n,x,n,x
CCN1CCN(C(=S)c2ccc(Cl)cc2)CC1,n,n,85,n,n,n,90
Cn1cc(/C=N/NC(=O)c2cc3cc(Br)ccc3o2)c2ccccc21,n,n,n,n,n,n,x
O[C@H](COc1cccc(F)c1)CN1CCC(C(O)(c2ccccc2)c2ccccc2)CC1,n,n,n,n,x,n,x
COc1ccccc1C1C2=C(N=C3SCC(=O)N31)c1ccccc1CC2 (centres undefined),n,n,37,n,n,n,n
Cc1cccc2nc(CSc3nc4cc([N+](=O)[O-])ccc4s3)cn12,n,n,53,n,n,n,n
CCOC(=O)[C@@H]1CSCCS(=O)(=O)N1C(=O)[C@H](CCSC)NC(=O)OC(C)(C)C,n,n,n,n,x,n,x
Brc1ccccc1C1Cc2nnccc2CN1 (centres undefined),n,n,n,n,x,n,x
COc1ccc(C(=O)Nc2cc(C(=O)c3ccccc3)c(C)oc2=O)cc1,n,n,57.0,n,37.3,n,n
CCC(C)Nc1nc2c(c(=O)[nH]c(=O)n2C)n1CCOc1ccccc1 (centres undefined),n,n,n,n,n,n,x
SMILES,UHRF1 binding,rCAG binder,PRMT1 inh,LEDGF integ inh,ABHD5 PLIN5 PPI,MBD2 DNA inh,PRMT1 inh conf
O=C(CCCCC(=O)Nc1ccccc1)Nc1ccccc1,n,n,n,n,n,n,x
C/C(=N/Nc1ncc(Br)cn1)c1ccc(Br)cc1,n,n,n,n,n,n,x
Cc1cc(C)c(NC(=O)/C=C\C(=O)O)c(Cl)c1,n,n,28,n,n,n,n
O=[N+]([O-])c1cnc(Sc2ccncn2)c([N+](=O)[O-])c1,n,n,71,n,n,n,90
COC(=O)C1=C(C)N(Cc2ccccc2C(F)(F)F)C(=NCc2ccc(OC)cc2)NC1c1ccc(C(F)(F)F)cc1 (centres undefined),n,n,n,n,x,n,x
Oc1ccccc1OCc1nc2ccccc2s1,n,n,28,n,n,n,n
O=C(CCCCCCN1C(=O)c2ccccc2C1=O)NC1CCCCC1,n,n,n,n,n,n,x
c1ccc(NNC2=NCCS2)cc1,n,n,29,n,n,n,n
CCC(=O)/C=C1/Sc2ccc(OC)cc2N1CC,n,n,n,n,n,n,x
COc1cc(-c2nc(=S)[nH][nH]2)cc(OC)c1OC,n,n,34,n,n,n,n
C[C@@H]1CCN(C2CC2)S(=O)(=O)c2c(cccc2N2CC[C@H](O)C2)O1,n,n,n,n,x,n,x
Cc1ccc(-c2csc(N)n2)s1,n,n,76.0,n,n,n,28.0
COc1ccc(C(=O)OCCCN(C)C2CN(Cc3cn(Cc4ccccc4C(F)(F)F)nn3)S(=O)(=O)C2)cc1OC (centres undefined),n,n,n,n,x,n,x
CCOC(=O)N1CCN(C(=O)c2ccc3oc(CCCc4ccccc4)nc3c2)CC1,n,n,30.7,n,n,n,n
O=C1CC(N2CCC(c3nc4ccccc4[nH]3)CC2)C(=O)N1Cc1ccccc1 (centres undefined),n,n,32.5,n,n,n,n
COc1ccccc1NC(=O)CSc1nccc(-c2ccco2)n1,n,n,32,n,n,n,n
CCn1c(COc2ccccc2)nnc1SCC(=O)Nc1ccc(Oc2ccccc2)cc1,n,n,n,n,x,n,x
O=C(CSc1ccc(-c2ccco2)nn1)NCc1ccc(Cl)cc1,n,n,44,n,n,n,n
O=C(NC1CCCCC1)c1ccc(-c2ccccc2)cc1,n,n,42,n,n,n,n
COc1ccc(C(=S)N2CCCCCC2)cc1,n,n,26,n,n,n,n
COc1ccc(/C=C/C(=O)Nc2ccccc2)cc1OC,n,n,n,n,n,n,x
C[C@@H](O[Si](c1ccccc1)(c1ccccc1)C(C)(C)C)[C@@H]1NC(=O)[C@@H]2C[C@]3(Br)c4ccccc4N(S(=O)(=O)c4ccccc4)[C@@H]3N2C1=O,n,x,n,n,x,n,x

# Screening results deposited in PubChem by The Scripps Research Institute Molecular Screening Center.
